Results on 7 sequences are retold here after article PMC4081100, “A DNA-binding-site landscape and regulatory network analysis for NAC transcription factors in Arabidopsis thaliana”.

Common to all, as to assay: universal protein binding microarray (PBM); transcription factors of Arabidopsis thaliana; high values mean tight binding
The target in one experiment is T1, GST-ANAC092(1-176) (Arabidopsis thaliana, UniProt Q9FKA0 1-176).
T1 sequence: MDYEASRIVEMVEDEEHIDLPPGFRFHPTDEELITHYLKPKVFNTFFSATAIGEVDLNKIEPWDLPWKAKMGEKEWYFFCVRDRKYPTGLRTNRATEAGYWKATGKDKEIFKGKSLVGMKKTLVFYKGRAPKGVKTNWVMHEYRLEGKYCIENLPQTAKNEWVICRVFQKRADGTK
The settings on record: protein: recombinant; tags: GST; chain copies: 2; dsDNA, one strand shown. Summed up:
(§1)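 Protein amounts were determined by A280 or anti-GST western blot after glutathione–Sepharose 4B purification of GST-tagged proteins induced in cells, with zinc acetate included for zinc-finger proteins. Duplicate runs at 200 to 500 nM final were done on custom all-10-mer Agilent 4 × 180K arrays made double-stranded by primer extension. The normalised enrichment score (E-score) over gapped and ungapped 8-mers is the measure of binding.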

A further experiment addresses GST-NTL6(1-168) (Arabidopsis thaliana, UniProt Q9SCK6 1-168). The settings on record: protein: recombinant; tags: GST; chain copies: 2; dsDNA, one strand shown. Summed up: as §1
Another experiment deals with T2, GST-ANAC019 NAC domain (Arabidopsis thaliana, UniProt Q9C932 14-162).
T2 sequence: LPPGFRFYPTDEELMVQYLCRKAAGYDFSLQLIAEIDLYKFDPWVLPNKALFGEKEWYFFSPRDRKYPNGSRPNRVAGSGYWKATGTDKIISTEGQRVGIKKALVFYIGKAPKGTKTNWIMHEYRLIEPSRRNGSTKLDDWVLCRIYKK
The settings on record: protein: recombinant; tags: GST; chain copies: 2; dsDNA, one strand shown. Summed up: as §1

For the next experiment, the target named is T3, GST-ANAC055(1-171) (Arabidopsis thaliana, UniProt Q9LDY8 1-171).
T3 sequence: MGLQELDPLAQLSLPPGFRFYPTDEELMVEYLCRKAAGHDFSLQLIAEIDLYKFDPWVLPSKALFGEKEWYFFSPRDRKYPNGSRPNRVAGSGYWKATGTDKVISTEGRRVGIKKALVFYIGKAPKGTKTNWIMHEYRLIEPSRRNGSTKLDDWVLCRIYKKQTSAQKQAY
The note with it: protein: recombinant; tags: GST; chain copies: 2; dsDNA, one strand shown. The method in brief: as §1

A further experiment addresses T4, GST-ATAF1 NAC domain (Arabidopsis thaliana, UniProt Q39013 7-158).
T4 sequence: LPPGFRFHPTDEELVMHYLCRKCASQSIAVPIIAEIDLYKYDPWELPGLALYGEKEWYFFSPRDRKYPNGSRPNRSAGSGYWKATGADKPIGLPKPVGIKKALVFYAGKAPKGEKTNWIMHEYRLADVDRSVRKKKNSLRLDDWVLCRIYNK
The note with it: protein: recombinant; tags: GST; chain copies: 2; dsDNA, one strand shown. The method in brief:
as §1

Experiment [1] deals with T5, GST-ANAC092(1-285) full length (Arabidopsis thaliana, UniProt Q9FKA0 1-285).
T5 sequence: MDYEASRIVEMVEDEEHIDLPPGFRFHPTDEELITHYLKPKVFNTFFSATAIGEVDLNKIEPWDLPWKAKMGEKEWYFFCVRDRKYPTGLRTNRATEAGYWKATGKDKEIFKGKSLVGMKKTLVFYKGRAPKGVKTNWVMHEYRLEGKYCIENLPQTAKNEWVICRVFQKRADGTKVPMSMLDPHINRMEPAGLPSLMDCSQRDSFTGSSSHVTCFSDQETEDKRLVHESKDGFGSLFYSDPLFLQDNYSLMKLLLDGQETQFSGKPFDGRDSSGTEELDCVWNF
The note with it: protein: recombinant; tags: GST; chain copies: 2; dsDNA, one strand shown. Summed up:
as §1

The next experiment deals with T6, GST-NAP(1-166) (Arabidopsis thaliana, UniProt O49255 1-166).
T6 sequence: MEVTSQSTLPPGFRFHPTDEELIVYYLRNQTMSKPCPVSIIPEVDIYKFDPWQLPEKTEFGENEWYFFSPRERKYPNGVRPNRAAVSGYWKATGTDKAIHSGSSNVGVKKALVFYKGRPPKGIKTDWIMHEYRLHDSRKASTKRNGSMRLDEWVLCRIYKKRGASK
The note with it: protein: recombinant; tags: GST; chain copies: 2; dsDNA, one strand shown. The method in brief: as §1

A further experiment addresses T7, GST-NST2(1-184) (Arabidopsis thaliana, UniProt Q9M274 1-184).
T7 sequence: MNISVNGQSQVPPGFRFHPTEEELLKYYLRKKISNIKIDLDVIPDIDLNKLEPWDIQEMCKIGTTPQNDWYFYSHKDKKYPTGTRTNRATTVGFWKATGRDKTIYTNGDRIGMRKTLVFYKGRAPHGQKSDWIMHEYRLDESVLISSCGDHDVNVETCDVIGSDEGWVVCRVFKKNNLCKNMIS
The settings on record: protein: recombinant; tags: GST; chain copies: 2; dsDNA, one strand shown. The method in brief:
as §1

Another experiment has as its target T8, GST-NTL8 NAC domain (Arabidopsis thaliana, UniProt Q9XIN7 14-156).
T8 sequence: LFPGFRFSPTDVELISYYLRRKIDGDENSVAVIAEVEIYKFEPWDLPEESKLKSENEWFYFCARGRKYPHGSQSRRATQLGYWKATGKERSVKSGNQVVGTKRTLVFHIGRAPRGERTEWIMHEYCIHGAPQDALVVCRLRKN
The settings on record: protein: recombinant; tags: GST; chain copies: 2; dsDNA, one strand shown. Summed up:
as §1

Another experiment has as its target T9, GST-SND1(1-203) (Arabidopsis thaliana, UniProt Q9LPI7 1-203).
T9 sequence: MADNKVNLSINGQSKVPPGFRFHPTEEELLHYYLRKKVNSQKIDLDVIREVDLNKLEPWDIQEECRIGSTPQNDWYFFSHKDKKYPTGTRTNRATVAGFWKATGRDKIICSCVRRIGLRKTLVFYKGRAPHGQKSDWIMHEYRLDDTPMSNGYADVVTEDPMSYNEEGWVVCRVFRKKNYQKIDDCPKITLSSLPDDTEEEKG
The note with it: protein: recombinant; tags: GST; chain copies: 2; dsDNA, one strand shown. The method in brief: as §1

In another experiment the target is T10, GST-VND3 NAC domain (Arabidopsis thaliana, UniProt Q9FH59 12-162).
T10 sequence: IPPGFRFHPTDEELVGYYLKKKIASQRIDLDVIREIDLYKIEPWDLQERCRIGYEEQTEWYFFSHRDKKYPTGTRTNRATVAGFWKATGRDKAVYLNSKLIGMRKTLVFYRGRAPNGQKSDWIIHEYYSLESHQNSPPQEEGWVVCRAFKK
The note with it: protein: recombinant; tags: GST; chain copies: 2; dsDNA, one strand shown. The method in brief: as §1

In another experiment the target is T11, GST-VND7 NAC domain (Arabidopsis thaliana, UniProt Q9C8W9 9-158).
T11 sequence: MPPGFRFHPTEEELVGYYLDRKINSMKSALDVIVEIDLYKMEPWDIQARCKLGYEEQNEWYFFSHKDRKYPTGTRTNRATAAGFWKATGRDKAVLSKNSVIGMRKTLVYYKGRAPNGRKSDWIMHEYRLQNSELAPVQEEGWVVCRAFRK
The note with it: protein: recombinant; tags: GST; chain copies: 2; dsDNA, one strand shown. Summed up: as §1

Another experiment concerns the target GST-WRKY1(266-371) (Arabidopsis thaliana, UniProt Q9SI37 266-371). The settings on record: protein: recombinant; tags: GST; dsDNA, one strand shown. Summed up: as §1

GST-WRKY1(266-371), sequence (Q9SI37 266-371): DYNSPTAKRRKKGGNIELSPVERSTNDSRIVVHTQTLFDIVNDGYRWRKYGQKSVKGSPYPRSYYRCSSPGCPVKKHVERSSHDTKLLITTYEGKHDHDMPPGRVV
GST-NTL6(1-168), sequence (Q9SCK6 1-168): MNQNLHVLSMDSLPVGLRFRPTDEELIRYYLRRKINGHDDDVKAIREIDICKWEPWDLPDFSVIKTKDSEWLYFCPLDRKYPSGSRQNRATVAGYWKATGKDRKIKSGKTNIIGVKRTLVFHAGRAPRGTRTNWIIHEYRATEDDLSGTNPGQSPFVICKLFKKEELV

For the sequence TAACGTAA, the binding signal in the experiment with GST-ANAC092(1-176) came to 0.452 E-score; with GST-NTL6(1-168), 0.135 E-score; with GST-ANAC019 NAC domain, 0.25 E-score; in the experiment with GST-ANAC055(1-171), 0.254 E-score; in the experiment with GST-ATAF1 NAC domain, 0.34 E-score; in experiment [1], 0.449 E-score. In addition, the binding signal is 0.309 E-score with GST-NAP(1-166); 0.402 E-score with GST-NST2(1-184); 0.174 E-score with GST-NTL8 NAC domain; 0.488 E-score with GST-SND1(1-203); 0.375 E-score with GST-VND3 NAC domain; 0.413 E-score with GST-VND7 NAC domain. Further, in the experiment with GST-WRKY1(266-371), the binding signal is 0.0682 E-score.

Turning to ATACGTCA, the binding signal with GST-ANAC092(1-176) came out at 0.412 E-score; in the experiment with GST-ANAC019 NAC domain it was 0.251 E-score; in the experiment with GST-ANAC055(1-171) it was 0.267 E-score; in the experiment with GST-ATAF1 NAC domain, 0.345 E-score; in experiment [1], 0.435 E-score; in the experiment with GST-NAP(1-166), 0.373 E-score. In addition, the binding signal is 0.183 E-score in the experiment with GST-NST2(1-184); 0.298 E-score with GST-SND1(1-203); 0.337 E-score with GST-VND3 NAC domain; 0.322 E-score in the experiment with GST-VND7 NAC domain; 0.196 E-score with GST-WRKY1(266-371).

On to CTTTCTTC, for which the binding signal turned out to be 0.137 E-score with GST-ANAC092(1-176); 0.295 E-score in the experiment with GST-NTL6(1-168); 0.117 E-score with GST-ATAF1 NAC domain; 0.21 E-score in experiment [1]; 0.0839 E-score with GST-NAP(1-166); 0.0636 E-score in the experiment with GST-NST2(1-184). Also, the binding signal with GST-NTL8 NAC domain was determined as 0.41 E-score; in the experiment with GST-SND1(1-203), 0.181 E-score; with GST-VND3 NAC domain it was 0.074 E-score; with GST-VND7 NAC domain, 0.0647 E-score; in the experiment with GST-WRKY1(266-371), 0.156 E-score.

As to GTTCCGTA, the binding signal with GST-ANAC092(1-176) amounted to 0.351 E-score; with GST-ANAC019 NAC domain it was 0.43 E-score; in the experiment with GST-ANAC055(1-171), 0.448 E-score; with GST-ATAF1 NAC domain it was 0.438 E-score; in [1], 0.373 E-score; in the experiment with GST-NAP(1-166) it was 0.455 E-score. For the same sequence, the binding signal amounted to 0.179 E-score with GST-NST2(1-184); 0.377 E-score in the experiment with GST-SND1(1-203); 0.375 E-score with GST-VND3 NAC domain; 0.439 E-score with GST-VND7 NAC domain; 0.0936 E-score with GST-WRKY1(266-371).

Take ACAAGTCA: the binding signal with GST-ANAC092(1-176) was found to be 0.0976 E-score; in the experiment with GST-NTL6(1-168), 0.0563 E-score; in experiment [1] it was 0.276 E-score; in the experiment with GST-NAP(1-166) it was 0.146 E-score; with GST-NST2(1-184), 0.0664 E-score; in the experiment with GST-NTL8 NAC domain, 0.0517 E-score. Besides, the binding signal with GST-SND1(1-203) worked out at 0.114 E-score; with GST-VND3 NAC domain, 0.0796 E-score; in the experiment with GST-VND7 NAC domain, 0.0869 E-score; with GST-WRKY1(266-371), 0.43 E-score.

Regarding GTCAACAC, the binding signal with GST-ANAC092(1-176) came out at 0.238 E-score; with GST-ANAC019 NAC domain, 0.138 E-score; with GST-ANAC055(1-171), 0.173 E-score; with GST-ATAF1 NAC domain, 0.092 E-score; in experiment [1], 0.23 E-score; in the experiment with GST-NAP(1-166) it was 0.163 E-score. Besides, the binding signal with GST-NST2(1-184) stood at 0.134 E-score; in the experiment with GST-SND1(1-203) it was 0.134 E-score; in the experiment with GST-VND3 NAC domain, 0.133 E-score; with GST-VND7 NAC domain, 0.154 E-score; with GST-WRKY1(266-371) it was 0.478 E-score.

With ATTACGTC, the binding signal in the experiment with GST-ANAC092(1-176) is 0.366 E-score; with GST-ANAC019 NAC domain it was 0.329 E-score; in the experiment with GST-ANAC055(1-171) it was 0.353 E-score; with GST-ATAF1 NAC domain, 0.356 E-score; in experiment [1] it was 0.405 E-score; with GST-NAP(1-166), 0.376 E-score. The binding signal with GST-NST2(1-184) turned out to be 0.333 E-score; in the experiment with GST-SND1(1-203), 0.432 E-score; with GST-VND3 NAC domain, 0.37 E-score; with GST-VND7 NAC domain it was 0.357 E-score; with GST-WRKY1(266-371), 0.0595 E-score.
